Assay results reported in PubChem BioAssay (NCI).
About 83,000 compounds went through this panel and 20% of them were active in at least one assay; those are over-represented in the sample as a whole.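 Compound tested at a single concentration for 48 hours in 96-well plates; a percent growth value below 10 was scored as active.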 Activity calls are given as the source filed them.

How the values were obtained:
Assay in all cases: NCI-60 one-dose screen, 48 h (100 = growth as untreated, 0 = no growth, -100 = all killed)
Conditions in all cases: 10 µM unless noted
HCT-15 colon = system: HCT-15 colon
HT29 colon = system: HT29 colon
SNB-19 CNS = system: SNB-19 CNS
U251 CNS = system: U251 CNS
PC-3 prostate = system: PC-3 prostate
SK-MEL-5 melanoma = system: SK-MEL-5 melanoma
UACC-62 melanoma = system: UACC-62 melanoma
LOX IMVI melanoma = system: LOX IMVI melanoma
SK-MEL-28 melanoma = system: SK-MEL-28 melanoma
SK-MEL-2 melanoma = system: SK-MEL-2 melanoma
EKVX NSCLC = system: EKVX NSCLC
SN12C renal = system: SN12C renal
UO-31 renal = system: UO-31 renal
TK-10 renal = system: TK-10 renal
ACHN renal = system: ACHN renal
CAKI-1 renal = system: CAKI-1 renal
A498 renal = system: A498 renal
CCRF-CEM leukemia = system: CCRF-CEM leukemia
MOLT-4 leukemia = system: MOLT-4 leukemia

Measured: growth

COc1ccc(Cn2cc3c(c2-c2cc(OC)c(OC)c(OC)c2)CCc2cnoc2-3)cc1
inactive: HCT-15 colon 17.5% | HT29 colon 11% | SNB-19 CNS 44.3% | U251 CNS 29.3% | PC-3 prostate 25.7% | SK-MEL-5 melanoma 17% | UACC-62 melanoma 40.5% | LOX IMVI melanoma 38.1% | SK-MEL-28 melanoma 45% | SK-MEL-2 melanoma 42.8% | EKVX NSCLC 34.8% | SN12C renal 34.6% | UO-31 renal 30.4% | TK-10 renal 73.8% | ACHN renal 33.1% | CAKI-1 renal 21.2% | CCRF-CEM leukemia 12.9% | MOLT-4 leukemia 23.3%
active: A498 renal 3.83%

CC(C)(C)n1cc(-c2ccnc(NCCNS(=O)(=O)c3ccc(Cl)cc3)c2)c(-c2cccc(O)c2)n1
inactive: HCT-15 colon 15.1% | HT29 colon 16.6% | SNB-19 CNS 76.6% | U251 CNS 46.1% | PC-3 prostate 34.5% | SK-MEL-5 melanoma 25% | UACC-62 melanoma 71.7% | LOX IMVI melanoma 41.5% | SK-MEL-28 melanoma 63.3% | SK-MEL-2 melanoma 74.3% | EKVX NSCLC 60.2% | SN12C renal 61.6% | UO-31 renal 49.6% | TK-10 renal 108% | ACHN renal 76.8% | CAKI-1 renal 71.8% | A498 renal 69.4% | CCRF-CEM leukemia 50.3% | MOLT-4 leukemia 31.9%

COc1ccc(-c2nc(/C=N/Nc3cc(C)nc4ccc(Cl)cc34)c(C)o2)cc1
active: HCT-15 colon -91.5% | HT29 colon -96.1% | SNB-19 CNS -90.4% | U251 CNS -95.9% | PC-3 prostate -73.1% | LOX IMVI melanoma -97% | SK-MEL-28 melanoma -41.3% | EKVX NSCLC -19.4% | SN12C renal -92.9% | UO-31 renal -98.4% | TK-10 renal -36.1% | ACHN renal -100% | CAKI-1 renal -85.6% | CCRF-CEM leukemia -54.3% | MOLT-4 leukemia -46.7%
inactive: SK-MEL-5 melanoma 57% | UACC-62 melanoma 14.5% | SK-MEL-2 melanoma 101% | A498 renal 73%

COc1cc2c(=O)n(C3CCCCCC3)c3c4cc[nH]c4ncc3c2cc1OC
inactive: HCT-15 colon 62.9% | HT29 colon 79.9% | SNB-19 CNS 85.1% | U251 CNS 67% | PC-3 prostate 78.1% | SK-MEL-5 melanoma 87.2% | UACC-62 melanoma 99.9% | LOX IMVI melanoma 60.8% | SK-MEL-28 melanoma 105% | SK-MEL-2 melanoma 90.3% | EKVX NSCLC 91.8% | SN12C renal 55.6% | UO-31 renal 81.2% | TK-10 renal 96.3% | ACHN renal 70.5% | CAKI-1 renal 73.7% | A498 renal 24.6% | CCRF-CEM leukemia 51.1% | MOLT-4 leukemia 40.9%

Cc1ccc(/C=C2\CN(C(=O)CCN3CCC(=NO)CC3)C/C(=C\c3ccc(C)cc3)C2=O)cc1
active: HCT-15 colon -27.9% | HT29 colon -42.8% | SNB-19 CNS 7.61% | U251 CNS -49.6% | SK-MEL-5 melanoma -23.6% | UACC-62 melanoma -50.8% | LOX IMVI melanoma -89.7% | SK-MEL-28 melanoma -17.5% | EKVX NSCLC 8.39% | SN12C renal -34.4% | UO-31 renal -86% | ACHN renal -38.8% | CAKI-1 renal 5.48% | CCRF-CEM leukemia 1.97% | MOLT-4 leukemia 3.31%
inactive: PC-3 prostate 11.7% | SK-MEL-2 melanoma 91.5% | TK-10 renal 20.2% | A498 renal 46.6%

CC(C)CSc1nc(NN)c(C#N)c(-c2ccc(F)cc2)n1
inactive: HCT-15 colon 46.9% | HT29 colon 103% | SNB-19 CNS 60.8% | U251 CNS 60.2% | PC-3 prostate 56.7% | SK-MEL-5 melanoma 50.3% | UACC-62 melanoma 56% | LOX IMVI melanoma 54.4% | SK-MEL-28 melanoma 85% | SK-MEL-2 melanoma 67.9% | EKVX NSCLC 89.4% | SN12C renal 79.9% | UO-31 renal 55.8% | TK-10 renal 92.1% | ACHN renal 60.6% | CAKI-1 renal 67.9% | A498 renal 68.2% | CCRF-CEM leukemia 61.6% | MOLT-4 leukemia 80.3%

COc1cccc(CC(C)=C(c2ccc(OCCN3CCCCC3)cc2)c2ccc(OCCN3CCCCC3)cc2)c1
active: HCT-15 colon -68.1% | HT29 colon -77.9% | SNB-19 CNS -9.73% | U251 CNS -83.7% | SK-MEL-5 melanoma -96% | UACC-62 melanoma -72.7% | LOX IMVI melanoma -91.9% | SK-MEL-28 melanoma -87.9% | SK-MEL-2 melanoma -65.4% | SN12C renal -42.3% | UO-31 renal -92.2% | ACHN renal -88.4% | CAKI-1 renal -46.8% | A498 renal 8.39% | CCRF-CEM leukemia -31.8% | MOLT-4 leukemia -34.3%
inactive: PC-3 prostate 19.2% | EKVX NSCLC 18% | TK-10 renal 32.5%

CC(C)(C)n1cc(-c2ccnc(NCCNS(=O)(=O)c3ccc(F)cc3)c2)c(-c2cccc(O)c2)n1
inactive: HT29 colon 15.8% | SNB-19 CNS 71.3% | U251 CNS 48.4% | PC-3 prostate 35.5% | SK-MEL-5 melanoma 19.4% | UACC-62 melanoma 61.8% | LOX IMVI melanoma 31.2% | SK-MEL-28 melanoma 52.4% | SK-MEL-2 melanoma 66.5% | EKVX NSCLC 63% | SN12C renal 55.8% | UO-31 renal 53.9% | TK-10 renal 102% | ACHN renal 63% | CAKI-1 renal 61.3% | A498 renal 56.7% | CCRF-CEM leukemia 46.4% | MOLT-4 leukemia 35.3%
active: HCT-15 colon 8.99%

C=C1C(=O)O[C@H]2[C@H]1CC/C(Cn1cc(CNC(=O)Cc3cn(C(=O)c4ccc(Cl)cc4)c4ccc(OC)cc34)nn1)=C\CC[C@@]1(C)O[C@@H]21
inactive: HCT-15 colon 52.3% | SNB-19 CNS 47% | U251 CNS 14.2% | SK-MEL-5 melanoma 48.8% | SK-MEL-2 melanoma 17.1% | EKVX NSCLC 52.6% | SN12C renal 19.3% | UO-31 renal 30.2% | ACHN renal 15% | CAKI-1 renal 67.4% | A498 renal 53.7%
active: HT29 colon -57.4% | PC-3 prostate 7.48% | UACC-62 melanoma 8.27% | LOX IMVI melanoma -82% | SK-MEL-28 melanoma -56.9% | TK-10 renal -46.8% | CCRF-CEM leukemia -34% | MOLT-4 leukemia -23.5%

O=C(C1=Cc2cc3ccccc3n2Cc2cnnn21)c1ccccc1
inactive: HCT-15 colon 38.6% | SNB-19 CNS 32.2% | U251 CNS 32.6% | PC-3 prostate 47.7% | SK-MEL-5 melanoma 45.8% | UACC-62 melanoma 44.4% | LOX IMVI melanoma 49.8% | SK-MEL-28 melanoma 64.8% | SK-MEL-2 melanoma 44.1% | EKVX NSCLC 82.9% | SN12C renal 50.3% | UO-31 renal 64.8% | TK-10 renal 72.7% | ACHN renal 74.6% | CAKI-1 renal 58% | A498 renal 71.7% | CCRF-CEM leukemia 53% | MOLT-4 leukemia 42.1%
active: HT29 colon 7.8%

O=C(c1ccccc1)c1c(/C=C/c2ccccc2)c2ccccc2[nH]c1=O
inactive: HCT-15 colon 101% | HT29 colon 106% | SNB-19 CNS 79.4% | U251 CNS 90.5% | PC-3 prostate 89.5% | SK-MEL-5 melanoma 96.4% | UACC-62 melanoma 70.3% | LOX IMVI melanoma 105% | SK-MEL-28 melanoma 113% | SK-MEL-2 melanoma 92.6% | EKVX NSCLC 98.2% | SN12C renal 92.7% | UO-31 renal 73.6% | TK-10 renal 97.8% | ACHN renal 93.5% | CAKI-1 renal 91.8% | A498 renal 97.6% | CCRF-CEM leukemia 87.6% | MOLT-4 leukemia 84.1%

CC(=O)Oc1csc(N(C(C)=O)c2cccc(C(F)(F)F)c2)n1
inactive: HCT-15 colon 94.4% | HT29 colon 102% | SNB-19 CNS 97.8% | U251 CNS 88.3% | PC-3 prostate 85.6% | SK-MEL-5 melanoma 92.1% | UACC-62 melanoma 89.2% | LOX IMVI melanoma 92.3% | SK-MEL-28 melanoma 103% | SK-MEL-2 melanoma 96.7% | EKVX NSCLC 46.1% | SN12C renal 89.6% | UO-31 renal 91% | TK-10 renal 108% | ACHN renal 102% | CAKI-1 renal 98.4% | A498 renal 85.2% | CCRF-CEM leukemia 60.9% | MOLT-4 leukemia 104%

CCO/C=N/C1=C(C#N)C(c2ccc(Cl)cc2)c2c(c3ccccc3n(C)c2=O)O1 (configuration not stated)
inactive: HCT-15 colon 41.1% | HT29 colon 35% | SNB-19 CNS 72.9% | U251 CNS 79.3% | PC-3 prostate 63% | SK-MEL-5 melanoma 74.2% | UACC-62 melanoma 46.5% | LOX IMVI melanoma 64.7% | SK-MEL-28 melanoma 83.9% | SK-MEL-2 melanoma 85.4% | EKVX NSCLC 74% | SN12C renal 74.6% | UO-31 renal 56.2% | TK-10 renal 115% | ACHN renal 75.7% | A498 renal 47.9% | CCRF-CEM leukemia 66.9% | MOLT-4 leukemia 75.2%
active: CAKI-1 renal -0.281%

COc1ccc(-c2nc(/C=C3/C(=O)Nc4ccc(F)cc43)c3ccccn23)cc1
inactive: HCT-15 colon 107% | HT29 colon 103% | SNB-19 CNS 101% | U251 CNS 88.3% | PC-3 prostate 108% | SK-MEL-5 melanoma 102% | UACC-62 melanoma 106% | LOX IMVI melanoma 92.7% | SK-MEL-28 melanoma 105% | SK-MEL-2 melanoma 112% | EKVX NSCLC 123% | SN12C renal 106% | UO-31 renal 97% | TK-10 renal 116% | ACHN renal 96.5% | CAKI-1 renal 98.2% | CCRF-CEM leukemia 93.9% | MOLT-4 leukemia 91.8%

Cc1ccc(S(=O)(=O)c2nc(-c3ccccc3)oc2S(C)(=O)=O)cc1
inactive: SNB-19 CNS 60.9% | U251 CNS 60.7% | PC-3 prostate 84% | SK-MEL-5 melanoma 88.8% | UACC-62 melanoma 75.7% | SK-MEL-28 melanoma 62.6% | SK-MEL-2 melanoma 67.5% | EKVX NSCLC 74.1% | A498 renal 85.2%
active: HCT-15 colon -14.2% | HT29 colon -6.17% | LOX IMVI melanoma -32.7% | SN12C renal 0.543% | UO-31 renal 2.62% | TK-10 renal -72.8% | ACHN renal -99.7% | CAKI-1 renal -98.9% | CCRF-CEM leukemia 0.985% | MOLT-4 leukemia -16.3%

COc1cc(/C=C/C(=O)N2CCN(C(=O)/C=C/c3cc(OC)c(OC)c(OC)c3)CC2)cc(OC)c1OC
inactive: HCT-15 colon 113% | HT29 colon 109% | SNB-19 CNS 105% | U251 CNS 103% | PC-3 prostate 102% | SK-MEL-5 melanoma 104% | UACC-62 melanoma 89.1% | LOX IMVI melanoma 101% | SK-MEL-28 melanoma 105% | SK-MEL-2 melanoma 110% | EKVX NSCLC 114% | SN12C renal 102% | UO-31 renal 88.5% | TK-10 renal 121% | ACHN renal 106% | CAKI-1 renal 119% | CCRF-CEM leukemia 98.6% | MOLT-4 leukemia 95.9%
